HIV Env fusion: HIV envelope-mediated fusion inhibition. HeLa-JRFL Env/CEM21 cell fusion, luciferase. hit rate 1.1% among 360,000. inhibition, % at 12.3 µM;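 active = mean replicate inhibition score of at least 50 and every replicate individually at or above 50; inconclusive = only one of the two criteria met; inactive = mean below 50 and not all replicates reaching 50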;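 note: 0% = plate neutral controls and 100% = maraviroc near 300 nM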
PAX8 inh HTS: PAX8 transcriptional activity inhibition | RMG-I TPO-luciferase reporter, SteadyGlo, 24 h | hit rate 1.2% among 360,000 | inhibition, % at 12.6 µM;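 active = mean replicate inhibition at least 60% with every replicate also reaching 60%; inconclusive = only one of the two criteria is met; inactive = mean below 60% and not all replicates reaching 60%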;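 note: luciferase light reporting Pax8 driven TPO promoter activity; plate controls were median of neutral control wells for no effect and mitoxantrone controls for full effect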
LMP1 NFkB inh: Epstein-Barr LMP1 NF-kappaB reporter inhibition; LMP1-induced NF-kappaB luciferase reporter cells, luminescence; inhibition, % at 12.5 µM; hit rate 0.69% among 350,000; AID 504558; in the data active = inhibition above about 41%; inconclusive = no clear call, values can overlap the other calls;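 note: 0% = neutral control wells and 100% = reference inhibitor control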
Shn3 inh set2: Schnurri-3 reporter inhibition in Clone20 osteoblasts | hit rate 0.52% among 360,000 | inhibition, % at 12.5 µM | AID 588674 | Clone20 osteoblast Shn3 3'UTR firefly luciferase, 24 h;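 active = mean inhibition of at least 75% with every replicate also reaching 75%; inconclusive = mean inhibition at least 75% but some replicate below; inactive = mean inhibition below 75%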;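 note: 0% = median of neutral control wells and 100% = pilot-screen positive control compound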
NSD2 HMT inh: NSD2 (human) methyltransferase inhibition; NSD2 peptide methylation, AlphaScreen, 120 min; inhibition, % at 12.5 µM; hit rate 0.54% among 310,000; AID 743445; in the data active = inhibition above about 50%
Target sequence (O96028 whole entry, looked up): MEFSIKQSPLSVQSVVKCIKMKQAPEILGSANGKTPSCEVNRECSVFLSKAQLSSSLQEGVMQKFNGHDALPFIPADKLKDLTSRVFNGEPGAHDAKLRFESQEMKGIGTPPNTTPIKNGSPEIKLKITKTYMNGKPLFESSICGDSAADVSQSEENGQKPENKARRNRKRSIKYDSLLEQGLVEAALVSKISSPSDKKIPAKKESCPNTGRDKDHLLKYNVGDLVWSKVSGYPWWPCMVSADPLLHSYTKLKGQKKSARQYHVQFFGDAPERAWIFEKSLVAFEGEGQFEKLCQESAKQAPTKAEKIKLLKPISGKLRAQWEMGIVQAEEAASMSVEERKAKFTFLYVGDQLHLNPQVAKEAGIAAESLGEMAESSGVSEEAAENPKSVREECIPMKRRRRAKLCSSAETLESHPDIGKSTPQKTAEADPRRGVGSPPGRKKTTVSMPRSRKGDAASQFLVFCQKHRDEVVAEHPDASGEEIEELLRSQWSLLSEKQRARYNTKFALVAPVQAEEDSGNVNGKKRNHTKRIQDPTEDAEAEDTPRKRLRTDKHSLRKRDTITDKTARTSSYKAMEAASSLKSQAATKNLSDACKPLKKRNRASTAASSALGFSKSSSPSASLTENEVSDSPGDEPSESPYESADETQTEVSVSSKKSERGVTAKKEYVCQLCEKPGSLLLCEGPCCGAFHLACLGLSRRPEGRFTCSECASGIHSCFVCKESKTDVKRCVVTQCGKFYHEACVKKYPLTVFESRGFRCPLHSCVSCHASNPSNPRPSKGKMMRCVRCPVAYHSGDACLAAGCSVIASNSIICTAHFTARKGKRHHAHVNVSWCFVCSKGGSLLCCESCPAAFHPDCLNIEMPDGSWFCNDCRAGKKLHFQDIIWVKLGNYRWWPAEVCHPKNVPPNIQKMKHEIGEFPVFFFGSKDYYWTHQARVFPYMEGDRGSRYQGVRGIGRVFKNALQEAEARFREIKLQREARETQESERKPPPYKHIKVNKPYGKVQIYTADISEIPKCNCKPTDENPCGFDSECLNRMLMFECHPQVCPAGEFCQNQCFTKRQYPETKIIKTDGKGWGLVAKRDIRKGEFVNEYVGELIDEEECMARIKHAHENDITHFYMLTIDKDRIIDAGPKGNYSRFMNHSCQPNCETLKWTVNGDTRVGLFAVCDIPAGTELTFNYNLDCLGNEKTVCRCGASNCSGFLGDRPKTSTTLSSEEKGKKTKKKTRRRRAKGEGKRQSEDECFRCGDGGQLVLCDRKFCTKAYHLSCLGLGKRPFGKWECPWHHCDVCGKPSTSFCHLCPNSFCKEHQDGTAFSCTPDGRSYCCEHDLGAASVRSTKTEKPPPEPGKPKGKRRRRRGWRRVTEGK
Glyco luc inh: N-linked glycosylation inhibition; D54 ERlucT glycosylation luciferase reporter, 24 h; percent of 100 nM tunicamycin response; reporter increase, % at 12.5 µM; hit rate 0.23% among 360,000; AID 588692;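 active = mean luciferase reporter signal, scaled so untreated is 0 and the glycosylation-blocking control 100, at or above a set limit in every replicate; inconclusive = mean reaches the limit but not every replicate does; inactive = mean below the limit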;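 note: luciferase carries N-glycosylation sites so blocking glycosylation raises the light; 0% = median of neutral control wells and 100% = median of 100 nM tunicamycin wells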
Starred values were filed as active, the others as inactive; u = inconclusive; x = no result shown; [ ] = another dose, or the depositor's remark. Most compounds without a hit are left out; they make up all but 2.8% or so of the library.

SMILES	HIV Env fusion	PAX8 inh HTS	LMP1 NFkB inh	Shn3 inh set2	NSD2 HMT inh	Glyco luc inh
COc1ccc(C(C(=O)NC(C)(C)C)N(Cc2ccccc2)C(=O)CCC(=O)Nc2cc(C)on2)cc1 (stereo not drawn)	0	11	1	3	0	1
CC(C)CCCCCCCCCCCCC(=O)NCC(=O)NC1C(C)OC(Nc2ncnc3nc[nH]c23)C(O)C1O (stereo not drawn)	u	106*	92*	92*	x	-18
O=C(C[C@H]1C=C[C@H](NC(=O)Nc2ccccc2)[C@@H](CO)O1)NCc1cccc(F)c1	-17[16.7 µM]	-1	x	x	x	x
Cc1noc(C)c1NC(=O)N(C)C[C@@H]1Oc2c(NC(=O)Nc3ccc(F)cc3)cccc2C(=O)N([C@H](C)CO)C[C@H]1C	5[16.7 µM]	4	x	x	x	x
C[C@H]1CCCCO[C@@H](CN(C)C(=O)c2ccccc2)[C@@H](C)CN([C@@H](C)CO)C(=O)c2cc(NS(C)(=O)=O)ccc2O1	18[16.7 µM]	-1	x	x	x	x
CC(=O)c1cccc(-c2ccnc3c2CC(C(=O)NCc2cccs2)O3)c1 (stereo not drawn)	-30	u	x	-7	-3	34*
C[C@@H]1CCCCO[C@H](CN(C)Cc2ccncc2)[C@@H](C)CN([C@H](C)CO)C(=O)c2cc(NC(=O)CCCCCC(=O)Nc3ccccc3N)ccc2O1	x	-18	x	x	x	x
CC1=C(C)C(=O)C(CCCCC#CCCCC#CCO)=C(C)C1=O	x	x	43*	-1	x	2
NC(=O)CC(NC(=O)Cc1ccc(Br)cc1)c1ccc(NCC2CC2)c([N+](=O)[O-])c1 (stereo not drawn)	-7	1	10	25	x	45*
COc1ccc(NC(=O)N2CCCCN3[C@H](CO)[C@H](c4ccc(C#Cc5ccccc5)cc4)[C@H]3C2)cc1	x	82*	x	x	x	x
COc1ccc(Nc2nc(N3CCCC3)nc3ccccc23)c(OC)c1	-83	x	-6	53	x	99*
COc1cc(F)ccc1-c1csc(C(NC(C)=O)c2ccccc2)n1 (stereo not drawn)	-29	-21	x	-4	-1	50*
C[C@H]1CCCCO[C@H](CN(C)C(=O)Nc2ccc(F)cc2)[C@@H](C)CN([C@@H](C)CO)C(=O)c2cc(NS(=O)(=O)c3ccc(F)cc3)ccc2O1	23[16.7 µM]	67*	x	x	x	x
COc1ccc(OC)c(NC(=O)Nc2ccc(Cl)cc2)c1	x	x	11	9	x	0
C[C@@H]1CN([C@H](C)CO)C(=O)c2cc(NC(=O)Nc3ccc(C(F)(F)F)cc3)ccc2O[C@@H](C)CCCCO[C@@H]1CN(C)C(=O)c1ccccc1	16[16.7 µM]	88*	x	x	x	x
O=C(Nc1ccc(N2CCCCCC2)cc1)c1ccccc1Cl	-132	-108	-24	-23	6	7
O=C(OCc1cccc(Cl)c1)c1cc(S(=O)(=O)N2CCCCC2)ccc1N1CCOCC1	x	x	-16	80	-1	-5
CCOC(=O)c1cnc(-n2nc(C)cc2C)nc1NNc1nc(-c2ccccc2)cc(-c2ccccc2)n1	x	x	75*	92*	0	-11
COc1cccc(-c2ccc([C@@H]3[C@H]4CN(C(=O)C5CCC5)CC(=O)N4[C@H]3CO)cc2)c1	x	19	x	x	x	x
Cc1ccc(Sc2c(CO)c(-c3ccccc3)nn2C)cc1	-414	66*	7	-2	-6	29*
Cc1ccc(C(=O)Nc2ncc3c(Cl)cccc3n2)cc1	x	x	51*	-1	0	-14
C[C@@H](NC(=O)c1ncn2c1c(=O)[nH]c1ccc(Br)cc12)c1ccccc1	23	-7	-7	66	x	33*
Cc1ccc(/C=C2/CNC/C(=C/c3ccc(C)cc3)C2=O)cc1	66*	31	80*	-17	-2	-1
Cc1ccc(C)c(NC(=S)NC(NC(=O)Cc2cccc3ccccc23)C(Cl)(Cl)Cl)c1 (stereo not drawn)	x	x	-73	55	x	74*
Oc1ccc2ccccc2c1-c1sc(Nc2ccccc2)n[n+]1-c1ccc(F)cc1	-3	13	0	-7	x	-3
SMILES	HIV Env fusion	PAX8 inh HTS	LMP1 NFkB inh	Shn3 inh set2	NSD2 HMT inh	Glyco luc inh
COCCNC(=O)c1cc2c(c(-c3cccc(-c4cccc(F)c4)c3)n1)[C@H](CCO)N(S(=O)C(C)(C)C)C2 (stereo partly drawn)	6[16.7 µM]	62*	x	x	x	x
Cc1nnsc1C(=O)N/N=C/c1ccc2ccccc2c1O	15	u	48*	81	-1	-7
CCCC(=O)Nc1ccc2c(c1)OC[C@@H](C)N(S(=O)(=O)c1cn(C)cn1)C[C@H](C)[C@H](OC)CN(C)C2=O	-39[16.7 µM]	x	x	x	x	x
CCCOc1ccc(C2C(=O)N(C3CCCCCC3)CC(=O)N2Cc2ccco2)cc1OC (stereo not drawn)	58*	x	-3	-3	4	3
Cc1ccc(S(=O)(=O)Nc2ccc3c(c2)C(=O)N([C@H](C)CO)C[C@@H](C)[C@@H](CN(C)CC2CCCCC2)OCCCC[C@H](C)O3)cc1	15[16.7 µM]	27	x	x	x	x
CN1C(=O)c2cc(NC(=O)C3CC3)ccc2OC[C@H]2O[C@H](CC(=O)NCCN3CCCC3)CC[C@H]21	x	-9	x	x	x	x
CC(C)NC(=O)Nc1ccc2c(c1)CC(=O)N([C@@H](C)CO)C[C@@H](C)[C@H](CN(C)C(=O)Nc1ccc(F)cc1)O2	-19[16.7 µM]	-18	x	x	x	x
CC#CC#Cc1cccc(=O)o1	-65	44	-46	-18	1	36*
COc1ccc(-c2c[n+](CC(=O)OC3CC(C)CCC3C(C)C)c3n2CCC3)cc1 (stereo not drawn)	60*	91*	4	82	x	14
Cc1ccc(S(=O)(=O)N(C)C[C@H]2Oc3ccc(NC(=O)Cc4ccccc4)cc3CC(=O)N([C@@H](C)CO)C[C@@H]2C)cc1	12[16.7 µM]	5	x	x	x	x
N=c1oc2ccccc2cc1C(=O)Nc1ccc(F)cc1	-140	-192	-27	-61	-2	-13
O=C(C[C@H]1CC[C@@H](NC(=O)CCN2CCCCC2)[C@H](CO)O1)Nc1ccccc1	-31[16.7 µM]	-44	x	x	x	x
CCc1[nH]c(=O)c(C#N)c2c1COC(C)(C)C2	-12	x	8	-8	-3	0
C[C@@H]1CCCCO[C@H](CN(C)Cc2ccc(Cl)c(Cl)c2)[C@H](C)CN([C@@H](C)CO)C(=O)c2cc(NC(=O)Nc3ccc(C(F)(F)F)cc3)ccc2O1	0[16.7 µM]	90*	x	x	x	x
CCCNC(=O)C[C@H]1C[C@@H]2c3cc(NC(=O)CN(C)C)ccc3O[C@@H]2[C@H](CO)O1	24[16.7 µM]	-5	x	x	x	x
Cc1ccc(-n2nnc3c(=O)n(CC(=O)NCc4ccco4)cnc32)cc1	7	14	-2	-21	x	3
C[C@@H]1CN([C@H](C)CO)S(=O)(=O)c2ccc(C#CC(C)(C)O)cc2O[C@@H]1CN(C)C(=O)C1CCCCC1	-119[16.7 µM]	x	x	x	x	x

Bioassay records (PubChem BioAssay)
